Compound activity (PubChem)
Most compounds without a hit are left out; they make up all but 19% or so of the library.
KB-V1 cytotox – qHTS assay for MDR1-selective chemotherapeutics: Primary screen using the drug-selected MDR subline cells KB-V1; KB-V1 MDR cells viability, CellTiter-Glo, 72 h; Potency, µM (top dose mostly 46.1 µM), actives largely listed as cytotoxic; 3.4% of 400,000 active; note: nearly all actives have a fitted effect of over 60% in size
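Cytotoxicity via CellTiter-Glo luminescence after 72 h compound exposure at 37 degrees C. Cells: drug-selected KB-V1 line, DMEM phenol-red free plus 10% FBS. Compounds tested at multiple concentrations; normalized data fitted to concentration-effect curves.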
DT40 TDP1 CPT – qHTS for Inhibitors of human tyrosyl-DNA phosphodiesterase 1 (TDP1): qHTS in cells in presence of CPT | chicken DT40 Tdp1-/-;hTDP1 cells + 20 nM CPT, ATP luminescence, 48 h | Potency, µM (top dose mostly 46.2 µM), for the others: top-dose activity change, negative = growth inhibition, usual class: inhibitors | 12% of 420,000 active | AID 686979, 2013; note: nearly all actives have a fitted effect of over 55% in size
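Chicken DT40 Tdp1-/- cells stably complemented with human TDP1 were seeded at 400 cells/well in medium containing 20 nM camptothecin, exposed to pin-transferred compounds, and grown at 37 °C for at least 48 hr. Viability was read as ATP luminescence.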
HT1080NT lethal – qHTS for induction of synthetic lethality in tumor cells producing 2HG: qHTS for the HT-1080-NT fibrosarcoma cell line; 1.6% of 360,000 active; Potency, µM (titrated, usually from 46.1 µM), without a hit: top-dose activity, negative = less viability, actives largely listed as cytotoxic; HT-1080-NT fibrosarcoma viability, CellTiter-Glo ATP luminescence, 48 h; AID 686970, 2013;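 note: NT is the 2HG producing partner of a matched IDH1 knockdown line; 0% = DMSO-treated cells and -100% = media-only wells without cells; nearly all actives have a fitted effect of over 55% in size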
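A 48-hour cytotoxicity screen used HT-1080-NT cells plated 2 hours before compound delivery. ATP-based CellTiter-Glo luminescence measured viability, normalized to DMSO and no-cell controls.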
HT1080 IDH1KD tx – qHTS for induction of synthetic lethality in tumor cells producing 2HG: qHTS for the HT-1080-IDH1KD cell line; HT-1080 IDH1 knockdown viability, ATP luminescence, 48 h; 2% of 360,000 active; Potency, µM (top dose mostly 46.1 µM), without a hit: top-dose activity, negative = toxicity, hits mostly cytotoxic;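 note: 0% = DMSO wells and -100% = cell-free medium wells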
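Knockdown cells (IDH1KD HT-1080) received compounds 2 h after plating at 750 cells/well and were kept 48 h at 37 °C in 5% FBS RPMI. A CellTiter-Glo luminescence read gave % activity for curve fitting.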
KB-3-1 tox – qHTS assay for MDR1-selective chemotherapeutics: Primary screen using the parental adenocarcinoma cell KB-3-1; KB-3-1 viability, CellTiter-Glo ATP luminescence, 72 h; 1.4% of 400,000 active; Potency, µM (highest dose often 46.1 µM), actives largely listed as cytotoxic; note: nearly all actives have a fitted effect of over 60% in size
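KB-3-1 parental drug-naive adenocarcinoma cells in DMEM/10% FBS, incubated 72 h at 37 C with pin-transferred compounds across a concentration series. Viability by CellTiter-Glo luminescence; concentration-response curves fitted after normalization.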
TDP1 cell noCPT – qHTS for Inhibitors of human tyrosyl-DNA phosphodiesterase 1 (TDP1): qHTS in cells in absence of CPT | DT40 Tdp1-/- hTDP1 cells, no CPT, ATP luminescence, 48 h | Potency, µM (top dose mostly 46.2 µM), inactives show at the top dose activity change, negative = growth inhibition, hits mostly inhibitors | 15% of 420,000 active; note: nearly all actives have a fitted effect of over 55% in size
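Cells were dispensed at 400 per well, compounds added by pin tool, plates incubated ≥48 hr at 37 °C, then CellTiter-Glo added for 30 min at room temperature before luminescence reading. Line: DT40 Tdp1-/- complemented with hTDP1; camptothecin omitted.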
An asterisk follows results filed as active; i = inactive; ? = inconclusive; / = not tested or not shown; [ ] = another dose, or the depositor's remark. Calls come from the whole dose curve; as a rule, active = well fitted curve in the direction sought with a large enough effect; inconclusive = small, poorly fitted or top-dose-only effect, or another doubt; inactive = no such curve, though single readings can be large; an effect the other way counts as inactive or inconclusive. Unless noted, % is set by controls: 0 for no effect and ±100 for the full control effect; potency is the fitted concentration of half-maximal effect.

SMILES	KB-V1 cytotox	DT40 TDP1 CPT	HT1080NT lethal	HT1080 IDH1KD tx	KB-3-1 tox	TDP1 cell noCPT
CCOc1ccc(C(=O)NCCS(=O)(=O)N2CCN(c3ccccc3F)CC2)cc1OCC	/	-3.0%	/	/	/	?
CCOC(=O)C1=C(CN2CCN(c3ccccc3)CC2)NC(=O)NC1c1ccc(C)cc1 (stereo unspecified)	i	25.9µM*	/	/	i	?
CCC(=O)Nc1ccc(C2C(=O)c3ccccc3C2=O)cc1	?	16.4µM*	-19.0%	-10.2%	i	20.6µM*
COc1ccccc1CCC(=O)Nc1ccc2c(c1)c(=O)n(C)n2Cc1ccc(F)cc1	?	4.61µM*	3.26µM*	5.8µM*	8.2µM*	5.17µM*
OCc1c[nH]c(=S)n1CCOc1cccc(C(F)(F)F)c1	i	-14.4%	-2.1%	-1.6%	i	?
CCOC(=O)[C@@H]1[C@H]2COc3ccc(Br)cc3[C@H]2N2C(=O)N(c3ccc(Br)cc3)C(=O)[C@]12C	i	?	0.4%	-6.5%	i	?
CCC(C)c1ccc(NC(=O)C2CCN(c3ccc(C(F)(F)F)cn3)CC2)cc1 (stereo unspecified)	i	?	?	?	i	?
Cc1ccc(CNc2ccc(N3CCN(C)CC3=O)cc2)cc1	i	/	/	/	i	/
COc1cc(NC(=O)CCn2cnc3ccccc3c2=O)cc(OC)c1	i	-17.3%	/	/	i	?
CC(=O)NC12CC3CC(C1)CC(C(=O)Oc1ccc(N(C)S(=O)(=O)c4cc(C)ccc4C)cc1)(C3)C2	i	?	-23.7%	-10.5%	i	16.4µM*
O=C(CCNC(=O)c1ccco1)Nc1ccc(OC(F)F)cc1	?	-11.2%	-8.8%	0.1%	i	-0.5%
O=C(CN1CCN(S(=O)(=O)c2ccc(F)cc2)CC1)Nc1ccc2c(c1)OCCO2	?	-1.1%	-12.2%	-0.8%	i	-25.2%
COc1ccc(C(=S)N2CCN(c3ccccc3Cl)CC2)cc1OC	i	?	-9.7%	-4.2%	i	16.4µM*
CCN(CC)CCNC(=O)c1ccc2c(c1NCCO)C(=O)c1ccccc1C2=O	7.31µM*	16.4µM*	?	?	?	14.6µM*
COc1ccccc1CCNC(=O)C1CCN(c2nc3ccccc3nc2C(F)(F)F)CC1	?	16.4µM*	/	/	i	7.31µM*
CCOc1ccccc1NC(=O)CCc1c(C)nn(-c2ccc(N3CCOCC3)nn2)c1C	i	?	/	/	i	?
COc1ccc2[nH]c(=O)c(C(c3nnnn3C3CCCC3)N(C)C3CCCCC3)cc2c1 (stereo unspecified)	5.17µM*	?	-0.6%	-0.9%	i	?
COc1ccc(-c2cc(C(=O)N3CCN(c4ccccc4)CC3)no2)cc1OC	i	-28.8%	2.0%	10.4%	i	?
COCCCN(Cc1cc(OC)c(OC)c(OC)c1)C(=S)Nc1cccc(SC)c1	?	16.4µM*	-12.0%	-20.2%	i	8.2µM*
Cc1c(NC(=O)c2nn3c(c2Br)NC(c2ccccc2)CC3C(F)(F)F)c(=O)n(-c2ccccc2)n1C (stereo unspecified)	16.4µM*	-2.1%	11.1%	22.2%	i	-24.1%
